According to PubChem BioAssay (NCATS):
Records with an inconclusive call do not appear. Entries that show only a call come without a potency. The source made the active and inactive calls. Calls come from the whole dose curve; as a rule, active = well fitted curve in the direction sought with a large enough effect; inconclusive = small, poorly fitted or top-dose-only effect, or another doubt; inactive = no such curve, though single readings can be large; an effect the other way counts as inactive or inconclusive.

What was measured:
[1] = qHTS assay to identify small molecule inhibitors of chordoma cells - UCH-1 (AID 1259355); note: nearly all actives have a fitted effect of over 55% in size; note: potency is the fitted concentration of half-maximal effect; series mostly up to about 46 µM
Summary of the method: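 Screening used approved and investigational drugs in 15-point titration against 800 seeded cells per well. A fixed combination of auranofin with camptothecin, doxorubicin, rubitecan and topotecan followed compound addition, and growth was scored by CellTiter-Glo after 48hr.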

[2] = qHTS assay to identify small molecule inhibitors of chordoma cells - UCH-2 (AID 1259356); note: potency is the fitted concentration of half-maximal effect
[3] = P-glycoprotein substrates identified in KB-8-5-11 adenocarcinoma cell line, qHTS therapeutic library screen (AID 1346987); note: nearly all actives have a fitted effect of over 65% in size; note: potency is the fitted concentration of half-maximal effect
Summary of the method: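 Luminescence from CellTiter-Glo, read 5 min after addition, quantified survival of KB-8-5-11 (P-gp-overexpressing) cells exposed to compounds for 72 h. AC50 was derived from concentration-response curves.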

[4] = P-glycoprotein substrates identified in KB-3-1 adenocarcinoma cell line, qHTS therapeutic library screen (AID 1346986); note: nearly all actives have a fitted effect of over 60% in size
Summary of the method: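 In 1536-well format, 500 cells/well received pinned compound titrations and were incubated 72 h, 5% CO2. Viability was read by CellTiter-Glo; cytotoxic if AC50 < 10 uM and efficacy >50%.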

[5] = qHTS assay for cell viability of the p53RE-bla HCT-116 cell line (AID 743292); note: nearly all actives have a fitted effect of over 55% in size
Summary of the method: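 Luminescent ATP quantitation (CellTiter-Glo) served as the viability read-out; reagent was added after 16 h compound exposure at 37 C and read after 30 min at room temperature. Cells: p53RE-bla HCT-116, 4,000 per well.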

SMILES	Potency [1]	Potency [2]	Potency [3]	Potency [4]	Potency [5]
C[C@@H](Cc1ccccc1)N(C)C	inactive	inactive	inactive		
F/C(COc1ccc2c(c1)[nH]c1ccccc12)=C1/CN2CCC1CC2	inactive	inactive	inactive		
CNC(=O)OCC[N+](C)(C)C	inactive	inactive	inactive		
COc1cc2c(cc1OC)[C@@]13CCN4CC5=CCO[C@H]6CC(=O)N2[C@H]1[C@H]6[C@H]5C[C@H]43	inactive	inactive	inactive		
CC(=O)OCC(=O)[C@H]1CC[C@H]2[C@@H]3CC[C@H]4C[C@H](O)CC[C@]4(C)[C@H]3C(=O)C[C@]12C	inactive	inactive	inactive		
C[C@H]1CC[C@]2(NC1)O[C@H]1C[C@H]3[C@@H]4CC[C@H]5C[C@@H](O[C@@H]6O[C@H](CO)[C@H](O[C@@H]7O[C@H](CO)[C@@H](O)[C@H](O[C@@H]8OC[C@@H](O)[C@H](O)[C@H]8O)[C@H]7O[C@@H]7O[C@H](CO)[C@@H](O)[C@H](O)[C@H]7O)[C@H](O)[C@H]6O)CC[C@]5(C)[C@H]4CC[C@]3(C)[C@H]1[C@@H]2C	12.6 µM (active)	2.06 µM (active)	20.6 µM (active)		
CCCCNCC(O)c1ccc(O)cc1 (centres undefined)	inactive	inactive	inactive		
C[C@]12CCC(=O)C=C1C=C[C@@H]1[C@@H]2CC[C@@]2(C)[C@H]1CC[C@@]2(O)CCC(=O)O	inactive	inactive	inactive		
C=CCN1CC[C@]23c4c5ccc(O)c4O[C@H]2[C@@H](O)C=C[C@H]3[C@H]1C5	inactive	inactive	inactive		
CCC1(c2ccccc2)C(=O)NC(=O)N(C(=O)c2ccccc2)C1=O (centres undefined)	inactive	inactive	inactive		
CCCC(=O)OC(C(Cl)(Cl)Cl)P(=O)(OC)OC (centres undefined)	inactive	inactive	inactive		
Clc1ccc(Cl)cc1	inactive	inactive	inactive		
Cc1ccccc1-n1c(CF)nc2ccc(N)cc2c1=O	inactive	inactive	inactive		
O=c1[nH]cc(N(CCCl)CCCl)c(=O)[nH]1	inactive	inactive	inactive		
CC(=O)O[C@H]1C[C@H](O[C@H]2[C@@H](O)C[C@H](O[C@H]3[C@@H](O)C[C@H](OC4CC[C@@]5(C)[C@H](CC[C@@H]6[C@@H]5CC[C@]5(C)[C@@H](C7=CC(=O)OC7)CC[C@]65O)C4)O[C@@H]3C)O[C@@H]2C)O[C@H](C)[C@H]1O[C@@H]1O[C@H](CO)[C@@H](O)[C@H](O)[C@H]1O (some centres undefined)	0.447 µM (active)	0.259 µM (active)	0.259 µM (active)		
CC(=O)O[C@H]1CC[C@H]2[C@@H]3CCC4=CC(=O)CCC4=C3C=C[C@]12C	inactive	inactive	7.31 µM (active)		
CCCCCCCCCC(=O)O[C@H]1CC[C@H]2[C@@H]3CCC4=CC(=O)CC[C@]4(C)[C@H]3CC[C@]12C	inactive	inactive	16.4 µM (active)		
CCC(N)Cc1c[nH]c2ccccc12 (centres undefined)	inactive	inactive	inactive		
CCC1(c2ccccc2)C(=O)NC(=O)N(C)C1=O (centres undefined)	inactive	inactive	inactive		
CC(N)Cc1ccc(O)cc1 (centres undefined)	inactive	inactive	inactive		
[2H]C([2H])([2H])[C@H](N)Cc1ccccc1	inactive	inactive	inactive		
C#CC(C)(O)CC (centres undefined)	inactive	inactive	inactive		
CCNCC(O)c1cccc(O)c1 (centres undefined)	inactive	inactive	inactive		

SMILES	Potency [1]	Potency [2]	Potency [3]	Potency [4]	Potency [5]
CNC1(c2ccccc2Cl)CCCCC1=O (centres undefined)	inactive	inactive	inactive		
COc1ccc(OC)c([C@@H](O)[C@H](C)N)c1	inactive	inactive	inactive		
c1csc(C2(N3CCCCC3)CCCCC2)c1	inactive	inactive	inactive		
CC[N+](C)(CC)CCOC(=O)C(O)(c1ccccc1)c1ccccc1	inactive	inactive	inactive		
C[C@]12CC[C@H](O)C[C@H]1CC[C@@H]1[C@@H]2CC[C@]2(C)[C@@H](c3ccc(=O)oc3)C[C@H]3O[C@]132	6.31 µM [with auranofin plus four topoisomerase inhibitors] (active)	6.51 µM (active)	1.84 µM (active)		
NCC[C@H](O)C(=O)N[C@@H]1C[C@H](N)[C@@H](O[C@H]2O[C@H](CN)[C@@H](O)[C@H](O)[C@H]2N)[C@H](O[C@@H]2O[C@H](CO)[C@@H](O)[C@H]2O)[C@H]1O	inactive	inactive	inactive		
CCC1(CC)C(=O)NC(=O)N(C)C1=O	inactive	inactive	inactive		
N#CC1(N2CCCCC2)CCCCC1	inactive	inactive	inactive		
O=C(NC(=O)c1c(F)cccc1F)Nc1ccc(Cl)c(Oc2ncc(C(F)(F)F)cc2Cl)c1	inactive	inactive	inactive		
O=C1C[C@@H]2OCC=C3CN4CC[C@]56c7ccccc7N1[C@H]5[C@H]2[C@H]3C[C@H]46				inactive	
COCC(C)N(C(=O)CCl)c1c(C)csc1C (centres undefined)		inactive	inactive		inactive
CN[C@H]1C[C@@H](N)[C@H](O)[C@@H](O[C@@H]2O[C@H](CO)[C@H](O)[C@@H]3OC4(O[C@H]23)O[C@H](C(N)CO)[C@H](O)[C@H](O)[C@H]4O)[C@@H]1O (some centres undefined)		inactive	inactive		
CCC1(c2ccccc2)C(=O)NC(=O)NC1=O		inactive	inactive		
CN(C)CCCCCCN(C)C (tested in a mixture with another compound)		inactive	inactive		
C[N+]1([O-])[C@@H]2CC[C@H]1CC(OC(=O)C(CO)c1ccccc1)C2 (some centres undefined)		inactive	inactive		
CC(C)CCC(=O)O[C@H]1CC[C@H]2[C@@H]3CCC4=CC(=O)CC[C@]4(C)[C@H]3CC[C@]12C		inactive	7.31 µM (active)		
COc1ccc2c(c1OC)C(=O)OC2C1c2cc3c(cc2CCN1C)OCO3 (centres undefined)	inactive				inactive
O=C(NCNC(=O)NC1C(=O)NC(=O)N1CO)NC1C(=O)NC(=O)N1CO (centres undefined)	inactive				inactive
CC1(C)S[C@@H]2[C@H](N)C(=O)N2[C@H]1C(=O)O		inactive			
O=CC=O		inactive	inactive		inactive
O=C1CCO1		inactive	inactive		inactive
OC[C@@H](O)[C@H]1O[C@@H]2O[C@H](C(Cl)(Cl)Cl)O[C@@H]2[C@H]1O		inactive	inactive		
O=C1C=C2C=C[C@@H]3C[C@@]2(O1)[C@H]1CCCCN31		inactive			
